Bioassay records: PubChem, National Center for Advancing Translational Sciences (NCATS)
GALK inhibitor – qHTS Assay for Inhibitors of Human Galactokinase (GALK). Purified GALK, Kinase-Glo residual ATP luminescence. Potency, µM (titrated, usually from 57.5 µM), for the others: at the highest dose activity change, negative = inhibition, usual class: inhibitors. P51570. 270,000 tested, 0.007% active. AID 1868, 2009; also: % is scaled to controls: 0 for no effect and ±100 for the full control effect
Target sequence (P51570 whole entry, looked up): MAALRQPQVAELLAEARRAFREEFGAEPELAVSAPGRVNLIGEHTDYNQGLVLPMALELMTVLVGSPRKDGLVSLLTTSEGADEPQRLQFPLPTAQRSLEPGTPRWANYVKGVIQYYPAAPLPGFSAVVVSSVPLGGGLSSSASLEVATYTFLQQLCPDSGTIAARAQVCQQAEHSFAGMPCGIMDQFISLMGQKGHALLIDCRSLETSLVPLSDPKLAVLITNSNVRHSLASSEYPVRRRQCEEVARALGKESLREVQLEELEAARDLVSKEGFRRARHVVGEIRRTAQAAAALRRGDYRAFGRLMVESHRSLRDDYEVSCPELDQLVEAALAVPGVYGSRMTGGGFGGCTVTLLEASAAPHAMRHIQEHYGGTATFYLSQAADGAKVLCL
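GALK at 5 nM final was combined with compound, 35 uM ATP and 100 uM galactose in HEPES pH8.0 with MgCl2 and DTT. The reaction ran one hour at room temperature before luminescent ATP detection.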
A549 viability – Nrf2 qHTS screen for inhibitors: counterscreen for cytotoxicity; A549 ARE-Fluc cells, CellTiter-Fluor viability, 18-24 h; Potency, µM (series often up to 46 µM), for inactives: at the highest dose activity change, negative = cytotoxicity, hits mostly inhibitors; 390,000 tested, 0.16% active; also: % is scaled to controls: 0 for no effect and ±100 for the full control effect
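A549 ARE-Fluc cells in 5% FBS OPTI-MEM, 5000 cells/well, rested 2 h then exposed to compounds in concentration-response for 18-24 h at 37 °C. Viability by CellTiter-Fluor fluorescence (Ex 405/Em 525) after 30 min; luciferase luminescence (BugLite, 15 min, RT) read afterwards.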
TrxR1 substrate – qHTS Assay for Substrates of Mammalian Selenoprotein Thioredoxin Reductase 1 (TrxR1): qHTS | purified TrxR1 substrate turnover, NADPH consumption readout | Thioredoxin reductase 1, cytoplasmic (Rattus norvegicus), O89049 | 390,000 tested, 0.01% active | Potency, µM (series often up to 114 µM), without a hit: at the highest dose activity change, negative = substrate turnover; also: % is scaled to controls: 0 for no effect and ±100 for the full control effect; nearly all actives have a fitted effect of over 50% in size
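Rat TrxR1, dispensed at 90 nM, was prereduced with 400 uM NADPH (final) for 5 min at ~22 deg C, then incubated with compound 15 min before 400 uM selenite. A first-read NADPH fluorescence drop versus no-compound background flagged substrates.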
Nrf2 ARE act – qHTS of Nrf2 Activators | 410,000 tested, 0.31% active | AID 624171, 2012 | AREc32 ARE-luciferase reporter (MCF7-derived line), luminescence, 24 h | Potency, µM (highest dose often 46.1 µM), for inactives: at the top dose activation, most hits filed as activators; also: % of control where 0% means no effect; nearly all actives have a fitted effect of over 65% in size
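Luminescent ARE reporter assay in AREc32_Fluc cells: overnight plating at 37 deg C, 24 hr compound incubation, Steady-Glo added, 30 min RT before reading.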
rTrxR1 inhibitor – qHTS Assay for Inhibitors of Mammalian Selenoprotein Thioredoxin Reductase 1 (TrxR1): qHTS. recombinant rTrxR1, NADPH fluorescence consumption, selenite substrate. Thioredoxin reductase 1, cytoplasmic (Rattus norvegicus), O89049. 390,000 tested, 1% active. Potency, µM (titrated, usually from 114 µM), inactives show top-dose activity change, negative = inhibition, usual class: inhibitors. AID 588453, 2011; also: % is scaled to controls: 0 for no effect and ±100 for the full control effect; nearly all actives have a fitted effect of over 65% in size
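Rat TrxR1 (90 nM in the dispensed reagent) was pre-reduced with 400 uM NADPH for 5 min at room temperature, then incubated with compound for 15 min. After 400 uM selenite was added, NADPH fluorescence (Ex 340/Em 450 nm) was followed for 8 min.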
Nrf2 block – Nrf2 qHTS screen for inhibitors; A549 ARE-Fluc reporter, luciferase luminescence, 18-24 h; Potency, µM (highest dose often 46 µM), without a hit: at the highest dose activity change, negative = inhibition, actives largely listed as inhibitors; 360,000 tested, 2.1% active; also: % is scaled to controls: 0 for no effect and ±100 for the full control effect; nearly all actives have a fitted effect of over 60% in size
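Reporter: ARE-Fluc in A549. Exposure: 18-24 h, 37 °C, 5% CO2, 5% FBS OPTI-MEM. Readouts: fluorescent cytotoxicity (CellTiter-Fluor), then luminescent Nrf2 signal after BugLite.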
Numbers without * were called inactive; ? = inconclusive; . = no result shown; ! = not confirmed by another sample; [ ] = dose if it differs, or a comment. Only some compounds are listed: those with a hit (about 3% of all), similar ones and a draw of the others. Calls follow the shape of the dose curve; as a rule, active = well fitted curve in the direction sought with a large enough effect; inconclusive = small, poorly fitted or top-dose-only effect, or another doubt; inactive = no such curve, though single readings can be large; an effect the other way counts as inactive or inconclusive. Potency is read from the fitted curve at half-maximal effect.

SMILES | GALK inhibitor | A549 viability | TrxR1 substrate | Nrf2 ARE act | rTrxR1 inhibitor | Nrf2 block
COC(=O)c1cn[nH]c1NC(=S)Nc1ccccc1C | 2% | 3% | 10% | 3% | 0.79µM* | .
Cc1cccc(COCC(Cc2ccccc2)N2CCN(C(=O)c3cccc(Cl)c3)CCC2=O)c1 (configuration not stated) | . | ? | -4% | 5% | 18% | 21µM*
O=C(C1CCC(CNS(=O)(=O)c2ccc(Br)s2)CC1)N1CCN(c2ccccc2)CC1 (configuration not stated) | . | -1% | -1% | 0% | 6% | ?
CCN(CC)S(=O)(=O)c1cccc(NC(=O)C2SC(=Nc3ccc(C)cc3C)C(C(=O)NC(C)COC)=C2N)c1 (configuration not stated) | 1% | ? | -1% | 2% | 20% | 21µM*
Cn1c(=O)cc(OCCCC(=O)Nc2cccc(Cl)c2)c2ccccc21 | . | . | . | 4% | . | .
COc1ccc(Cl)cc1S(=O)(=O)N1CCN(S(=O)(=O)c2ccc3c(c2)OCCO3)CC1 | . | 0% | . | . | . | ?
N#CCCN(C(=O)COC(=O)c1nc(Cl)ccc1Cl)c1ccccc1 | . | -2% | -9% | -1% | -7% | -10%
NC(=O)c1sc2nc(-c3ccco3)ccc2c1N | 2% | -7% | 7% | ? | 45µM* | ?
COc1ccc(CC(=O)Nc2cccc(-c3ccc4nncn4n3)c2)cc1OC | 4% | ? | -1% | 4% | 0% | 21µM*
Cc1cc2c(=O)n(C)c(SCC(=O)Nc3cccc(O)c3)nc2s1 | 0% | 5% | 1% | 9% | 11% | 8%
O=C(Nc1ccc(S(=O)(=O)N2CCCCC2)cc1)c1ccc(CN2CCc3ccccc3C2)cc1 | -4% | -19% | 13% | 0% | 30% | 0.33µM*
Cc1ccc(C(C2C(=O)CC(C)(C)CC2=O)C2C(=O)CC(C)(C)CC2=O)s1 | -1% | -8% | -13% | 0% | 40µM* | 3%
COc1ccc(Cn2nnnc2CN2CCC(c3nc4ccccc4s3)CC2)cc1 | 0% | -3% | -11% | -1% | ? | 23µM*
COC(=O)CCCN1C(=O)c2cccc3cccc(c23)C1=O | -3% | 1% | 13%[57.1 µM] | 13µM* | -8%[57.1 µM] | 1%
CC(=O)N1CCOc2cc(S(=O)(=O)N(C)Cc3ccccc3)c(Cl)cc21 | . | 1% | -7% | -1% | -11% | 19%
CS(=O)(=O)c1nc(-c2ccccc2)cc(C(F)(F)F)n1 | -5% | ? | 4% | ? | 18µM* | 23µM*
NS(=O)(=O)c1ccc(CCNC(=O)COC(=O)/C=C/c2cc(Br)ccc2F)cc1 | . | 8% | 16%[57.1 µM] | 6% | 12% | -16%
O=C(Cn1c(=O)n(-c2ccc(F)cc2)c(=O)c2sc3ccccc3c21)N1CCCC1 | . | -15% | 133% | 0% | 10% | -19%
CC(C)CN(CCCNC(=O)CN1C(=O)COc2ccc(S(=O)(=O)N3CCCCCC3)cc21)CC(C)C | -6% | 1% | 5% | 0% | 56µM*! | 22%
O=C(NCCc1nc2ccccc2n1CCOc1ccc(Cl)cc1)C1CCCCC1 | . | ? | -4%[0.457 µM] | . | 2% | ?
CCOc1ccc(-c2nc(CSCC(=O)NCc3ccc(Cl)cc3)c(C)o2)cc1 | . | 7% | 3%[57.1 µM] | -2% | 17%[57.1 µM] | .
O=C(Nc1ccc(C(=O)N2CCC(N3CCCC3)CC2)cc1)c1ccc(Br)o1 | . | -3% | 2% | 0% | 56µM* | 12%
Clc1nnc(N/N=C/c2ccccc2)c2ccccc12 | 4% | 0% | 3%[57.1 µM] | ? | 7%[57.1 µM] | ?
O=C1CC(c2ccco2)CC(O)=C1C=Nc1cc(Cl)ccc1Cl (configuration not stated) | -2% | -7% | -1% | 3% | ? | -13%
C=Cc1ccc(CSc2nnc(C)n3c2cc2occc23)cc1 | . | 12% | 0% | 6% | 14% | 18µM*
SMILES | GALK inhibitor | A549 viability | TrxR1 substrate | Nrf2 ARE act | rTrxR1 inhibitor | Nrf2 block
CC1CCN(S(=O)(=O)c2ccc(C(=O)Nc3ccccc3-c3nc4ccccc4[nH]3)cc2)CC1 | 4% | -9% | 8% | 0% | -4% | 26µM*
COCCn1c(SCC(=O)c2c[nH]c3ccccc23)nc2cc(C(=O)NCC(C)C)ccc2c1=O | . | 1% | 0%[57.1 µM] | 0% | 9%[57.1 µM] | -3%
COc1ccc(CNc2nc(Cl)nc3nc[nH]c23)cc1 | . | 2% | 3% | . | 12% | -12%
COc1cccc(Oc2nnnn2-c2ccccc2)c1 | -1% | 3% | 0% | 7% | 6% | ?
COC(=O)C1=C(C)N(Cc2ccccc2)C(=O)/C1=C\c1ccco1 | -1% | 1% | 11% | 23% | 50µM* | 36%
Cc1ccc(N2CCN(S(=O)(=O)c3ccc4c(c3)CC(=O)N4)CC2)cc1 | . | 8%[92.2 µM] | . | . | . | 14%[92.2 µM]
COc1ccc(C(=O)c2no[n+]([O-])c2C(=O)c2ccc(OC)cc2)cc1 | 0% | -13% | -6% | 8% | 0.63µM* | ?
Nc1c(Cl)ncnc1N/N=C/c1ccc2ccccc2n1 | 1% | ? | -23% | ? | -32% | 13µM*
CCCCn1c(NC(=O)CC)c(C#N)c2nc3ccccc3nc21 | 0% | 0% | 40% | -1% | 21% | -7%
COc1ccccc1C(=O)NNC1=C(C(=O)C(F)(F)F)CCC1 | -2% | -1% | 4% | 15% | 45µM* | -20%
CCOc1ccc(NC(=O)COc2ccc(C(=O)NCc3cccnc3)cc2OC)cc1 | . | -4% | 9% | 0% | 10% | -20%
Cc1ccc(NC(=O)CSc2nc(-c3ccco3)nc3cc(=O)[nH]n23)c(Cl)c1 | 0% | -3% | -15% | 4% | ? | 6%
CC(/C=N/n1c(-c2ccc(Cl)cc2)n[nH]c1=S)=C\c1ccco1 | -1% | -7% | 7%[0.457 µM] | 2.8µM* | ? | 13%
O=C(COC(=O)c1nc(Cl)ccc1Cl)c1ccc[nH]1 | . | -6% | 16%[57.1 µM] | 0% | 7% | 4%
CN(C)c1ccc(C=c2c3cc([N+](=O)[O-])ccc3n3c2cc(-c2ccccc2)[n+]3C)cc1 | . | ? | -19% | -4% | 40µM* | 8.2µM*
COc1cccc(NC(=O)CCN2C(=O)c3ccccc3Sc3ncccc32)c1 | -3% | -1% | -2% | 0% | 71µM* | ?
